From article PMC3795721, “Screening for Protein-DNA Interactions by Automatable DNA-Protein Interaction ELISA”

Molecular target: AT4G31550 (Arabidopsis thaliana, UniProt Q9SV15 228-325)
Test: DPI-ELISA; DPI-ELISA, streptavidin 384-well plate, 1-2 pmol biotinylated dsDNA per well, crude native E. coli extract, anti-His detection; buffer as in Brand et al. [46],; high values mean tight binding
Settings: tags: C-terminal His (pET-DEST42); label: 5' biotin on forward strand; dsDNA, one strand shown

AT4G31550, sequence (Q9SV15 228-325): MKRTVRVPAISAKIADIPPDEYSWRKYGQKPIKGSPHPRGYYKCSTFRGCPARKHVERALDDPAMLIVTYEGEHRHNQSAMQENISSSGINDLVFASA

Sequence | binding signal [absorbance]
AAAAAAAACTCCCATACTACAACCGAAAAA | 0.53 ± 0.099
AAAAAAGGACGTCTTCGGTATGAGTGAAAA | 0.815 ± 0.163
AAAAAACCAGCCTCAGTCCTGAACAAAAAA | 0.605 ± 0.0636
AAAAAAGGGTTTAGATGTCCTTCAAAAAAA | 0.59 ± 0.099
AAAAAATCCTTTTCTCTTTCTGTTTCAAAA | 0.575 ± 0.12
AAAAAAGAGTGGTTTATTAATGTATAAAAA | 0.74 ± 0.184
AAAAAATATCATTGTTACCGTTGCTAAAAA | 0.465 ± 0.12
AAAAAAGTACGGATGCCCGCGCGTATAAAA | 0.735 ± 0.205
AAAAAAGCTGTCACTGTAGTCGGTCCAAAA | 0.67 ± 0.0707
AAAAAATCCATGTTTAAGCTGGTCTCAAAA | 0.695 ± 0.148
AAAAAATGTATTCGTGTCCACTCCATAAAA | 0.53 ± 0.0707
AAAAAACCTTACTGTTGATTCTGGTTAAAA | 0.635 ± 0.134
AAAAAATCTTACCCCTCCGCTTCTATAAAA | 0.72 ± 0.255
AAAAAATCTAGGGGTACCTATTTGGCAAAA | 0.675 ± 0.12
AAAAAAATGATTTGCAGATCTCCGAGAAAA | 0.935 ± 0.488
AAAAAACATAACCGCAAAATCCCTACAAAA | 0.545 ± 0.0919
AAAAAACTGGCGACTGCCAGTGGTAGAAAA | 0.385 ± 0.0354
AAAAAATATCTGATCCAATTTAGGTCAAAA | 1.5 ± 0.0212
AAAAAACTACGTATATTCAGGCCCTAAAAA | 0.68 ± 0.113

Sequence | binding signal [absorbance]
AAAAAAACTATAGTCTTTGTCATGATAAAA | 0.64 ± 0.0707
AAAAAACCGTCTTATCTCTCGTCCCTAAAA | 0.565 ± 0.12
AAAAAATCTATTCCATTTCGCCTTCTAAAA | 0.68 ± 0.141
AAAAAAATCTCACTCCTGGTCCCCATAAAA | 0.56 ± 0.099
AAAAAATACATTTGACTTTGGGTTTCAAAA | 3.4 ± 0.297
AAAAAAAATCTTAGCTCTATCTCATCAAAA | 0.68 ± 0.113
AAAAAATATTCCGCTTTTGGCTGAATAAAA | 0.635 ± 0.0636
AAAAAAGGCGTCTGACTGTAACTCGTAAAA | 1.43 ± 0.445
AAAAAAGCGTAAGCCTTGACAGTCGTAAAA | 0.725 ± 0.106
AAAAAAACATCCACACCCGCGGCGCGAAAA | 0.56 ± 0.141
AAAAAACGCAACTCCGGATGTGGGGTAAAA | 0.545 ± 0.0636
AAAAAATGGTACTCAGAGTTATAGACAAAA | 0.66 ± 0.141
AAAAAAGGAAGTACTGACGATCTGGAAAAA | 0.615 ± 0.148
AAAAAAATTACGCGGGATCGCCAAAA | 0.6 ± 0.0566
AAAAAATGTCCATCTTGCGTCTGTATAAAA | 0.79 ± 0.212
AAAAAAATCACGGTTCGACCTCCAGCAAAA | 0.7 ± 0.127
AAAAAATTACTTCTCCCTTCCTTTGCAAAA | 0.605 ± 0.163
AAAAAATTCCTGTCCGCTCTCGCTCCAAAA | 0.685 ± 0.148
AAAAAATTGGTTCTCATTTCTACTTCAAAA | 0.57 ± 0.127
